A short description of assay [1]: E. coli DRC41 culture turbidity changes, primary screen, E. coli filamentation inducer project, strain DRC41, OD650, 48 h (AID 1152).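 Also: E. coli MC1000 strain DRC41 lacking acrAB efflux pump and sulA.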 The conditions noted are these: E. coli DRC41 (acrAB sulA), higher = more signal, called active from +8 up or from −8 down.
Assay [2] is described as follows: small-molecule binders of probe aLefty1, primary screen, biochemical, small-molecule microarray, 635/667 nm fluorescence (AID 1153).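 Also: score merges spot fluorescence with signal-to-noise ratio from the scanned slide images.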 The note with it: higher = more signal.
Assay [3] can be described thus: PSAC antagonists in infected red cells, primary screen, cell-based, P. falciparum Indochina, OD700, 1 h (AID 1154). The conditions noted are these: P. falciparum Indochina infected RBC osmotic lysis, higher = more signal, called active from +8 up or from −8 down.
Assay [4] in a line: PSAC antagonists in infected red cells, primary screen, cell-based, P. falciparum Indochina, OD700, 2 h (AID 1155).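 Also: lysis reports solute entry through the parasite surface anion channel PSAC; channel blockers reduce lysis of infected cells.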 The conditions noted are these: P. falciparum Indochina infected erythrocytes, osmotic lysis OD700; higher = more signal, called active from +8 up or from −8 down.
A short description of assay [5]: osmotic lysis modulators in infected erythrocytes, primary screen, PSAC antagonist project, cell-based, P. falciparum Indochina, OD700, 3 h (AID 1156). The conditions noted are these: higher = more signal, called active from +8 up or from −8 down.
The nature of assay [6]: PSAC antagonists in infected red cells, primary screen, cell-based, P. falciparum Indochina, OD700, 18 h (AID 1157). The conditions noted are these: P. falciparum Indochina infected erythrocytes, osmotic lysis OD700, 18 h; higher = more signal, called active from +8 up or from −8 down.
The nature of assay [7]: modulators of S6 phosphorylation in cells, primary screen, cell-based, A549, cytoblot, luminescence, serum-stimulated (AID 1158).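 Also: serum-stimulated A549 lung adenocarcinoma cells; signal is phosphorylated S6 detected by cytoblot immunostaining with HRP secondary.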 The conditions noted are these: A549 phospho-S6 cytoblot, 5 h, higher = more signal.
In assay [8] the target is NADPH oxidase 2 (Homo sapiens) (UniProt P04839). Kind of assay: NOX2-dependent H2O2 signal modulators, primary screen, NOX inhibitor project, cell-based, HEK293-NOX2, PMA-stimulated, Amplex Red fluorescence (AID 1159). Also: test concentration not given here. The conditions noted are these: 45 min, higher = more signal, called active from +8 up or from −8 down.
Chain of NADPH oxidase 2 (Homo sapiens) (P04839 whole entry, looked up): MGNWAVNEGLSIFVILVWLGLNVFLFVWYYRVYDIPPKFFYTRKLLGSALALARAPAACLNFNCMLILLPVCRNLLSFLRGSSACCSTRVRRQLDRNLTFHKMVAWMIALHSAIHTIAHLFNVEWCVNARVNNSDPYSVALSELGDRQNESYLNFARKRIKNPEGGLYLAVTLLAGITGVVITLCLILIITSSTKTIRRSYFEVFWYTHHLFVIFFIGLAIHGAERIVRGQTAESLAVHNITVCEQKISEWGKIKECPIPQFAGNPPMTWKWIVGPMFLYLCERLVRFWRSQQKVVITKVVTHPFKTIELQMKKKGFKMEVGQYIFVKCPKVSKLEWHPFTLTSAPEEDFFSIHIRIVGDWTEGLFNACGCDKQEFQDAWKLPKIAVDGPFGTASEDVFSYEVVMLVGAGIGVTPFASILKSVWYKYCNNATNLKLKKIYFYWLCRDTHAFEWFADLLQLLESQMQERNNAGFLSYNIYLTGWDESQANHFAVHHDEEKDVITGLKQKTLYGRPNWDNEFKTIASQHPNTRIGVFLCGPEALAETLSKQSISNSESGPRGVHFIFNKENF
The target of assay [9] is NADPH oxidase 4 (Homo sapiens) (UniProt Q9NPH5). The experiment in a line: NOX4-dependent H2O2 signal modulators, primary screen, NOX inhibitor project, cell-based, HEK293-NOX4, tetracycline-induced, Amplex Red fluorescence (AID 1160). The conditions noted are these: 45 min, higher = more signal, called active from +8 up or from −8 down.
Chain of NADPH oxidase 4 (Homo sapiens) (Q9NPH5 whole entry, looked up): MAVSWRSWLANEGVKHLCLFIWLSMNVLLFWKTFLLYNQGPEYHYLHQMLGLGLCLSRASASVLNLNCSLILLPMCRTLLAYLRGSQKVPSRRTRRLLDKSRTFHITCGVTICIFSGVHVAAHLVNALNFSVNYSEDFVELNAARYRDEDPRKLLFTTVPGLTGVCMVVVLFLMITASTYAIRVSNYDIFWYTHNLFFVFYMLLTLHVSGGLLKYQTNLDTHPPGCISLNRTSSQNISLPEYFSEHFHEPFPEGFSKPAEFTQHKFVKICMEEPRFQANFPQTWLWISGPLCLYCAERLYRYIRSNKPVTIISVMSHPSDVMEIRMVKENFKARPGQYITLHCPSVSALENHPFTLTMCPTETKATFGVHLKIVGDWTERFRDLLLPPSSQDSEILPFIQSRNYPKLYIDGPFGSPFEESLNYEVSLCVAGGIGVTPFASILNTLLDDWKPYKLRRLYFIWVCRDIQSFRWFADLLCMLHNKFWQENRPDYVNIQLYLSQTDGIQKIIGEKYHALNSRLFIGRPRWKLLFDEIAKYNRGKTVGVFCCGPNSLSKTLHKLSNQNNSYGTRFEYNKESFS
The target of assay [10] is NADPH oxidase 5 (Homo sapiens) (UniProt Q96PH1). Kind of assay: NOX5-dependent H2O2 signal modulators, primary screen, NOX inhibitor project, cell-based, HEK293-NOX5, Amplex Red fluorescence (AID 1161). The conditions noted are these: HEK293-NOX5, ionomycin, 45 min, higher = more signal.
Chain of NADPH oxidase 5 (Homo sapiens) (Q96PH1 whole entry, looked up): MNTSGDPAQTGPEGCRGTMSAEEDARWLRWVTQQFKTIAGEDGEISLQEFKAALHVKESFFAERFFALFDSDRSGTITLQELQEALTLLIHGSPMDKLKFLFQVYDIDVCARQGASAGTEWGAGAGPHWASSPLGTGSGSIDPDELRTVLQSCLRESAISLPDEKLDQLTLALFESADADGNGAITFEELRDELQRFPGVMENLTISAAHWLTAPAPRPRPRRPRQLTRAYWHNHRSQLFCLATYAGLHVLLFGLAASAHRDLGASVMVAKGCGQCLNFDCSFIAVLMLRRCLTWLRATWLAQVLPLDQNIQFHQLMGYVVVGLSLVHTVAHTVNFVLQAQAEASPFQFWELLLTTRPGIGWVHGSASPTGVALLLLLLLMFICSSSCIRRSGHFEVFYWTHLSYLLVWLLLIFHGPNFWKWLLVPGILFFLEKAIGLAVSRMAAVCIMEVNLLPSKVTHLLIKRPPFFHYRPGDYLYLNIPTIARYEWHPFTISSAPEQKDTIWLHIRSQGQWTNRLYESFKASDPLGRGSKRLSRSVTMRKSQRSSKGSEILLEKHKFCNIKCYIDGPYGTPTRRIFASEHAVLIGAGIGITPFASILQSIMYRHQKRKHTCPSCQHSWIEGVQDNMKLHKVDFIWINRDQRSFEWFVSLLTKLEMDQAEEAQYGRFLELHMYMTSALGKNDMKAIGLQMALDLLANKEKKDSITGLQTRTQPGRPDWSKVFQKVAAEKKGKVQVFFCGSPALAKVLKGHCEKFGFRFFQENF
Assay [11] can be described thus: A549 cell viability effects, profiling panel, calcein-AM fluorescence, 48 h, basal (AID 1162). Also: test concentration not given here. The conditions noted are these: higher = more signal.
Assay [12] in a line: adipocyte viability effects, profiling panel, cell-based, 3T3-L1 adipocytes, calcein-AM fluorescence, 48 h, basal (AID 1163). Also: test concentration not given here. The note with it: 3T3-L1 adipocytes viability, higher = more signal.
Assay [13] in a line: HepG2 cell viability effects, profiling panel, calcein-AM fluorescence, 48 h, basal (AID 1164). Also: test concentration not given here. The note with it: higher = more signal.
Assay [14] can be described thus: MM1S cell viability effects, profiling panel, calcein-AM fluorescence, 48 h, basal (AID 1165).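 Also: viability of MM1S multiple myeloma cells under basal unstimulated conditions; test concentration not given here.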 The note with it: higher = more signal.
The nature of assay [15]: basal RPMI8226 viability, no added stimulus, profiling panel, cell-based, calcein-AM fluorescence, 48 h, PK04 Diversity Set (AID 1166).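 Also: cells grown under basal conditions without added stimulus; test concentration not given here.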 The conditions noted are these: RPMI8226 myeloma viability, higher = more signal.
Assay [16] in a line: basal HepG2 mitochondrial membrane potential changes, profiling panel, cell-based, JC-1 fluorescence, 24 h, 100 nL compound (AID 1167). Also: test concentration not given here. The conditions noted are these: higher = more signal.
The nature of assay [17]: basal 3T3-L1 adipocyte mitochondrial potential changes, profiling panel, cell-based, JC-1 fluorescence, 3T3-L1 adipocytes, 24 h, 100 nL compound (AID 1168). Also: test concentration not given here. The note with it: JC-1 mitochondrial fluorescence, higher = more signal, called active from +8 up or from −8 down.
Assay [18] can be described thus: basal RPMI8226 mitochondrial membrane potential changes, profiling panel, cell-based, JC-1 fluorescence, 24 h, 100 nL compound (AID 1169). Also: test concentration not given here. The conditions noted are these: RPMI8226 myeloma, JC-1 mitochondrial potential fluorescence, higher = more signal.
Assay [19] in a line: basal MM1S mitochondrial membrane potential changes, profiling panel, cell-based, JC-1 fluorescence, 24 h, 100 nL compound (AID 1170). Also: test concentration not given here. The conditions noted are these: higher = more signal.
The nature of assay [20]: A549 lung cancer cell viability effects, profiling panel, resazurin fluorescence, 24 h, PK04 Diversity Set (AID 1171). Also: test concentration not given here. The conditions noted are these: higher = more signal, called active from +8 up or from −8 down. A general note: Resazurin is reduced to fluorescent resorufin, in cell work by metabolically active cells.

The source made the active and inactive calls.

Take `C=C(/C(=C/C[C@@H](OC(=O)c1ccncc1)c1cccc(OCCO)c1)c1cc(C(=O)OC)ccc1OC)C(C)C`: the z-score is 0.987 (inactive) in assay [1]; 15 (active) in assay [3]; 3.01 (inactive) in [4]; 2.43 (inactive) in assay [5]; 1.04 (inactive) in [6]; 0.421 in [7]. The z-score in assay [8] was 2.05 (inactive); in assay [9], 1.09 (inactive); in [10] it was -0.951; in assay [11], 1.49; in assay [12], 0.358; in assay [13] it was 1.21. In addition, the z-score was -2.98 in assay [14]; -2.77 in assay [15]; 2.71 in assay [16]; 0.544 (inactive) in assay [17]; -0.303 in assay [18]; -1.02 in [19]. Also, the z-score in [20] was 0.804 (inactive). In [2], this compound displayed a composite z-score of 0.649.
With `COC(=O)[C@@]1(Cc2ccc(F)cc2)[C@H]2c3cc(C(=O)N(C)C)n(Cc4ccc(C)c(F)c4F)c3C[C@H]2CN1C(=O)c1ccccc1`, the z-score in [1] was -0.165 (inactive); in assay [3], 5.08 (inactive); in assay [4], 1.21 (inactive); in [5], 0.306 (inactive); in assay [6] it was 0.813 (inactive); in assay [7] it was 0.101. Besides, the z-score is 0.561 (inactive) in [8]; -0.0461 (inactive) in assay [9]; 0.169 in [10]; 0.674 in assay [11]; -0.609 in assay [12]; 1.03 in assay [13]. Besides, the z-score is -0.144 in assay [14]; 0.299 in [15]; 3.29 in assay [16]; 0.157 (inactive) in [17]; 0.299 in [18]; -0.605 in assay [19]. For the same compound, the z-score in assay [20] is 0.0638 (inactive). Besides, in [2], the composite z-score was 0.159.
On to `N#Cc1ccc(NN2C(C(O)c3ccco3)C=CC3C(=O)N(c4ccccc4)C(=O)C32)cc1` (stereo not given), for which the z-score in assay [1] is -4.51 (inactive); in assay [3], 7.71 (inactive); in assay [4], 1.67 (inactive); in assay [5] it was 1.12 (inactive); in assay [6], 0.826 (inactive); in assay [7], -0.555. Moreover, the z-score in assay [8] was -0.911 (inactive); in [9], -4.51 (inactive); in assay [10] it was -2.69; in assay [11], -0.121; in assay [12] it was -0.908; in assay [13] it was 1.26. The z-score is -0.372 in assay [14]; -0.197 in assay [15]; -0.764 in assay [16]; -0.829 (inactive) in assay [17]; 0.45 in assay [18]; 0.121 in [19]. The z-score in [20] is -0.2 (inactive). This compound also registered a composite z-score in assay [2] of 0.135.
As for `CC(=O)NCCCC[C@@H]1NC(=O)[C@@H]2C[C@H](C(=O)NCCCC[N+](C)(C)C)[C@H](c3cccc(OCCO)c3)N2C1=O`, the z-score in assay [1] is -0.832 (inactive); in assay [3], 1.63 (inactive); in [4] it was 0.372 (inactive); in assay [5], -0.122 (inactive); in [6], 0.154 (inactive); in assay [7] it was -0.246. The z-score in assay [8] is 0.151 (inactive); in [9], -0.0151 (inactive); in assay [10], 1.29; in [11], -1.05; in assay [12] it was -1.28; in assay [13], -0.776. Also, the z-score is -0.265 in [14]; -1.95 in [15]; -0.851 in assay [16]; -0.0939 (inactive) in assay [17]; 0.287 in assay [18]; 0.235 in [19]. Besides, in assay [20], the z-score was -0.485 (inactive). In addition, in assay [2], the composite z-score amounted to 0.206.
With `COC(=O)[C@@]1(Cc2ccc(OC)cc2)[C@H]2c3cc(C(=O)N4CCCC4)n(Cc4ccc(C)o4)c3C[C@H]2CN1C(=O)c1ccccc1`, the z-score was -1.5 (inactive) in assay [1]; 1.63 (inactive) in [3]; -0.605 (inactive) in assay [4]; 1.07 (inactive) in assay [5]; 0.0276 (inactive) in assay [6]; -1.8 in assay [7]. Besides, the z-score in assay [8] is -4.49 (inactive); in assay [9] it was -2.62 (inactive); in [10], -0.354; in assay [11], -3.86; in assay [12], -3.17; in assay [13], -5.75. Also, the z-score in [14] is -3.31; in assay [15], -4.69; in [16] it was -4.45; in assay [17] it was 3.65 (inactive); in [18], -0.815; in assay [19], -2.9. The z-score in assay [20] was -7.08 (inactive). The same compound yielded a composite z-score in assay [2] of 1.34.
For the compound `COC(=O)[C@@]1(Cc2ccc(F)cc2)[C@@H]2[C@@H](CC(=O)[C@H]2CC(=O)C(=O)N2CCCC2)CN1C(=O)c1ccccc1`, the z-score in [1] is -1.75 (inactive); in assay [3] it was 1.76 (inactive); in assay [4], 0.367 (inactive); in [5], 0.747 (inactive); in assay [6], 0.935 (inactive); in assay [7], -0.502. In addition, the z-score in assay [8] was 0.67 (inactive); in assay [9], 0.478 (inactive); in [10], 1.28; in assay [11], -0.974; in [12] it was -0.0508; in [13], -0.191. Also, the z-score in assay [14] is -2; in assay [15], -1.73; in [16] it was 0.129; in [17] it was -1.52 (inactive); in assay [18], -0.96; in [19] it was -1.25. Moreover, the z-score in [20] is -0.919 (inactive). Further, the composite z-score in assay [2] was 1.33.
For the compound `COC(=O)[C@@]1(Cc2ccccc2)[C@H]2c3cc(C(=O)N4CCCC4)n(CCO)c3C[C@H]2CN1C(=O)c1ccccc1`, the z-score in [1] was -0.258 (inactive); in assay [3], 0.0574 (inactive); in assay [4], -0.644 (inactive); in assay [5], -0.513 (inactive); in assay [6] it was -1.61 (inactive); in assay [7], 1.33. Also, the z-score was 0.661 (inactive) in assay [8]; -0.517 (inactive) in assay [9]; -2.49 in assay [10]; -0.258 in assay [11]; 0.577 in [12]; 0.345 in [13]. Further, the z-score in [14] was -0.867; in assay [15] it was 0.688; in assay [16], 0.844; in [17] it was 0.671 (inactive); in assay [18], 0.0245; in [19], -0.77. Further, the z-score in assay [20] is -0.103 (inactive). The composite z-score in [2] is 1.89.
On to `CC1CC/C=C\[C@H]2OC34C=CCN(Cc5ccccc5)C(=O)[C@H]3N(CCO)C(=O)[C@@H]4C2C(=O)O1` (stereo not given in full), for which the z-score in [1] is 0.788 (inactive); in [3] it was 3.52 (inactive); in [4] it was -0.133 (inactive); in assay [5], 0.272 (inactive); in assay [6] it was -0.18 (inactive); in assay [7], -0.0144. Besides, the z-score in [8] was 1.66 (inactive); in assay [9] it was 0.0441 (inactive); in [10], 2.24; in assay [11], -0.106; in [12], 1.1; in [13] it was 0.337. Besides, the z-score in assay [14] is 1.47; in assay [15], -0.105; in assay [16] it was 0.0673; in assay [17], 0.488 (inactive); in assay [18], -0.657; in [19], 2.1. Besides, the z-score in assay [20] is -0.783 (inactive). The same compound yielded a composite z-score in assay [2] of -0.0867.
On to `CC(C)N1C(=O)c2ccccc2[C@](C)(C(=O)O)[C@@H]1c1ccc(CO)cc1`, for which the z-score in assay [1] is -0.308 (inactive); in assay [3] it was 0.268 (inactive); in assay [4], -0.103 (inactive); in assay [5], 0.209 (inactive); in assay [6] it was 0.352 (inactive); in assay [7], 0.256. The z-score was 0.229 (inactive) in assay [8]; -0.166 (inactive) in [9]; -1.27 in [10]; -0.786 in assay [11]; 0.0073 in assay [12]; -0.876 in assay [13]. Besides, the z-score in [14] is 0.0364; in assay [15], 0.0868; in [16], 0.0703; in assay [17], 0.597 (inactive); in assay [18], 0.663; in assay [19], -0.188. In addition, the z-score in assay [20] was 0.069 (inactive). Further, in assay [2], the composite z-score amounted to 0.0451.

The values are drawn from PubChem BioAssay.
